# According to PubChem BioAssay AID2110 (National Center for Advancing Translational Sciences (NCATS), 2009):
# Inconclusive results are not listed. A call without a number means that no potency is given here. Calls of active or inactive are those of the source. Calls come from the whole dose curve; as a rule, active = well fitted curve in either direction with a large enough effect; inconclusive = small, poorly fitted or top-dose-only effect; inactive = no such curve, though single readings can be large or run the other way.
# Molecular target: Lysosomal alpha-glucosidase (Homo sapiens) (UniProt P10253)
# Assay: Confirmation of Inhibitors and Activators of Purified Human alpha-Glucosidase Using an Alternate Red Fluorescent Susbtrate
# Excerpt: NIH Chemical Genomics Center [NCGC]
# NIH Molecular Libraries Probe Production centers Network [MLPCN]
# Assay Submitter (PI): Wei Zheng
# Alpha-glucosidase is responsible for hydrolysis of terminal, non-reducing 1,4-linked alpha-D-glucose residues with release of alpha-D-glucose. It is a lysosomal hydrolase that is required for the degradation of a small percentage (1-3%) of cellular glycogen in human. Deficiency of this enzyme results in glycogen-storage disease type II (GSDII), also referred to as Pompe disease, an autosomal recessive disorder. Structurally normal glycogen is accumulated in lysosomes and cytoplasm in affected patients, primarily in muscle tissues. Excessive glycogen storage within lysosomes may interrupt normal functioning of other organelles and leads to cellular injury. […]
# This is a fluorogenic enzyme assay with resorufin-alpha-D-pyranoside as the substrate and recombinant human alpha-glucosidase as the enzyme preparation. Upon the hydrolysis of this fluorogenic substrate, the resulting product, resorufin, can be excited at 573 nm and emits at 610 nm which can be detected by a standard fluorescence plate reader. […] The AC50 values were determined from concentration-response data modeled with the standard Hill equation. […]
# (6) Detect the assay plate in a ViewLux plate reader (PerkinElmer) with Ex=365 nm and Em=440nm. […]
row,Structure (SMILES),Potency
1,CC[C@@]1(O)C(=O)OCc2c1cc1n(c2=O)Cc2cc3ccccc3nc2-1,inactive
2,Cc1c2ccncc2c(C)c2c1[nH]c1ccccc12,35.5 µM (active)
